Results taken from PubChem BioAssay (NCATS).
Records with an inconclusive call do not appear. Where a call stands in place of a potency, no number is given. Calls of active or inactive are those of the source. Calls follow the shape of the dose curve; as a rule, active = well fitted inhibition curve with a large enough effect; inconclusive = small, poorly fitted or top-dose-only effect; inactive = flat fitted curve, though single readings scatter.

tested on: NIH3T3; experiment: qHTS assay to identify novel small-molecules to repurpose for Merkel cell carcinoma treatment (AID 1296009); conditions: MCC and control cell lines, CellTiter-Glo viability, 72 h; at 44.8 µM (top of the series) unless noted; also: nearly all actives have a fitted effect of over 60% in size
Outline: (§1)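 Cells exposed to NPC (8-point) and MIPE (11-point) compound dilutions for 72 hr at 37 degree celsius; viability read by CellTiter-Glo luminescence, normalized to no-cell and DMSO in-plate controls.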
Potency is read from the fitted curve at half-maximal effect.

| Compound | outcome |
| --- | --- |
| C[C@H](Cn1cnc2c(N)ncnc21)OCP(=O)(O)O | inactive |
| N[C@@H](Cc1cc(I)c(Oc2cc(I)c(O)c(I)c2)c(I)c1)C(=O)O | inactive |
| COc1ccccc1N1CCN(CCN(C(=O)C2CCCCC2)c2ccccn2)CC1 | inactive |
| Nc1ccc(S(N)(=O)=O)cc1 | inactive |
| COc1cc(OC)c(C(=O)CCCN2CCCC2)c(OC)c1 | inactive |
| CN1CCC(=C2c3ccccc3CCc3sccc32)CC1 | inactive |
| CCOC(=O)c1c(C)n(C)c2ccc(O)cc12 | inactive |
| Nc1ccn([C@@H]2O[C@H](CO)[C@@H](O)C2O)c(=O)n1 (stereo partly specified) | inactive |
| O=C(O)c1cccnc1Nc1cccc(C(F)(F)F)c1 | inactive |
| CCC(C)(Oc1ccc(C2(c3ccc(OC(C)(CC)C(=O)O)cc3)CCCCC2)cc1)C(=O)O (stereo unspecified) | inactive |
| COCCCOc1ccnc(CS(=O)c2nc3ccccc3[nH]2)c1C (stereo unspecified) | inactive |
| COc1cc2c(cc1OC)C1CC(=O)C(CC(C)C)CN1CC2 (stereo unspecified) | inactive |
| CNC[C@@H](O)[C@@H](O)[C@H](O)[C@H](O)CO | inactive |
| O=C(NCCO[N+](=O)[O-])c1cccnc1 | inactive |
| Oc1ccc(OCc2ccccc2)cc1 | inactive |
| Cc1ccc(NC(=O)c2ccc(CN3CCN(C)CC3)cc2)cc1Nc1nccc(-c2cccnc2)n1 | inactive |
| c1cnc2cc3c(cc2n1)C1CNCC3C1 | inactive |
| OC(CN1CCN(c2cccc(Cl)c2)CC1)C(c1ccccc1)c1ccccc1 (stereo unspecified) | inactive |
| Nc1nc(OCc2ccccc2)c2[nH]cnc2n1 | inactive |

tested on: UISO; experiment: as above; conditions: MCC and control cell lines, CellTiter-Glo viability, 72 h; series mostly up to 46 µM
Outline: as §1

| Compound | Potency |
| --- | --- |
| C[C@H](Cn1cnc2c(N)ncnc21)OCP(=O)(O)O | inactive |
| N[C@@H](Cc1cc(I)c(Oc2cc(I)c(O)c(I)c2)c(I)c1)C(=O)O | inactive |
| COc1ccccc1N1CCN(CCN(C(=O)C2CCCCC2)c2ccccn2)CC1 | inactive |
| CNC[C@H](O)c1ccc(O)c(O)c1 | inactive |
| Nc1ncn([C@H]2C[C@H](O)[C@@H](CO)O2)c(=O)n1 | inactive |
| Cc1cc(=O)oc2cc(O)ccc12 | inactive |
| O=C(NOCC1CC1)c1ccc(F)c(F)c1Nc1ccc(I)cc1Cl | 15 µM (active) |
| Nc1ccc(S(N)(=O)=O)cc1 | inactive |
| C[C@@H](N)C1CCC(C(=O)Nc2ccncc2)CC1 (stereo partly specified) | inactive |
| COc1cc(OC)c(C(=O)CCCN2CCCC2)c(OC)c1 | inactive |
| CN1CCC(=C2c3ccccc3CCc3sccc32)CC1 | inactive |
| CCN(CC)CCOc1ccc(Cc2ccccc2)cc1 | inactive |
| CCOC(=O)c1c(C)n(C)c2ccc(O)cc12 | inactive |
| Cc1cc(=O)c2c(O)c3c(O)cc(=O)c4c3c3c(cc(O)c1c23)C(C)(C)C=4O | inactive |
| Nc1ccn([C@@H]2O[C@H](CO)[C@@H](O)C2O)c(=O)n1 (stereo partly specified) | inactive |
| O=C(O)c1cccnc1Nc1cccc(C(F)(F)F)c1 | inactive |
| CCC(C)(Oc1ccc(C2(c3ccc(OC(C)(CC)C(=O)O)cc3)CCCCC2)cc1)C(=O)O (stereo unspecified) | inactive |
| CC1Cc2ccccc2N1NC(=O)c1ccc(Cl)c(S(N)(=O)=O)c1 (stereo unspecified) | inactive |
| CCOc1cc(CC(=O)N[C@@H](CC(C)C)c2ccccc2N2CCCCC2)ccc1C(=O)O | inactive |

| Compound | Potency |
| --- | --- |
| Cc1ccc(C(=O)c2cc(O)c(O)c([N+](=O)[O-])c2)cc1 | inactive |
| Cc1nccn1CC1CCc2c(c3ccccc3n2C)C1=O (stereo unspecified) | inactive |
| CC(S)C(=O)NCC(=O)O (stereo unspecified) | inactive |
| COCCCOc1ccnc(CS(=O)c2nc3ccccc3[nH]2)c1C (stereo unspecified) | inactive |
| CC(C)c1ccc2oc3nc(N)c(C(=O)O)cc3c(=O)c2c1 | inactive |
| COc1cc2c(cc1OC)C1CC(=O)C(CC(C)C)CN1CC2 (stereo unspecified) | inactive |
| CNC[C@@H](O)[C@@H](O)[C@H](O)[C@H](O)CO | inactive |
| Cc1ccc(Nc2nccc(N(C)c3ccc4c(C)n(C)nc4c3)n2)cc1S(N)(=O)=O | inactive |
| O=C(NCCO[N+](=O)[O-])c1cccnc1 | inactive |
| CC1(C)NC(=O)N(c2ccc([N+](=O)[O-])c(C(F)(F)F)c2)C1=O | inactive |
| Clc1ccc2c(N3CCN(CCCN4CCN(c5ccnc6cc(Cl)ccc56)CC4)CC3)ccnc2c1 | inactive |
| Oc1ccc(OCc2ccccc2)cc1 | inactive |
| Cc1ccc(NC(=O)c2ccc(CN3CCN(C)CC3)cc2)cc1Nc1nccc(-c2cccnc2)n1 | inactive |
| NC(=O)Cc1cccc(C(=O)c2ccccc2)c1N | inactive |
| c1cnc2cc3c(cc2n1)C1CNCC3C1 | inactive |
| c1ccc2[nH]c(-c3cscn3)nc2c1 | inactive |
| OC(CN1CCN(c2cccc(Cl)c2)CC1)C(c1ccccc1)c1ccccc1 (stereo unspecified) | inactive |
| Nc1nc(OCc2ccccc2)c2[nH]cnc2n1 | inactive |
